Values without a mark were called inactive.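 How the source made its calls: active means EC50 at or below 10 µM; inactive means EC50 above 10 µM.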 Some results are limits rather than exact numbers.

A short description of the experiment: fluorescence interference artefacts, compound only, dose response, artefact control for cardiac thin filament activator project, biochemical, no RTF in test wells (AID 504697).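 Further: emission near 535 nm under roughly 485 nm excitation as for IANBD.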 Conditions: compound-only fluorescence in RTF assay buffer with Ca2+ (no RTF in test wells), artifact counterscreen. (In general: A counterscreen serves to expose hits that act by an unwanted route or on another target.)
As to `Cn1nc(NC(=O)C2CCC2C(=O)O)c2c(F)cccc21` (centres undefined), the EC50 (usually the concentration giving half of the maximal effect) was greater than 71.5 µM. In the case of `S=c1[nH]nc(-c2ccc(Cl)cc2)n1-c1ccc2c(c1)OCCO2` it was greater than 71.5 µM; in that of `CCOc1cc(/C=C2\N=C(SC(C)C(N)=O)N(c3ccc(OC(F)F)cc3)C2=O)ccc1O` (centres undefined), 23.3 µM; in that of `CN(/N=C/c1ccc(-c2ccc([N+](=O)[O-])cc2)o1)c1ccccc1`, greater than 71.5 µM. For `O=C(O)c1ccccc1CSc1nnnn1-c1ccccc1` the value was greater than 71.5 µM; for `O=C(NC1CCCCC1)c1cccc2c1C(=O)c1ccc(N3CCCC3)cc1S2(=O)=O`, greater than 23.8 µM; for `O=C(NCc1nnc(SCC(=O)N2CCCCCC2)o1)c1ccco1`, greater than 71.5 µM. For `CCN(CC)CCN1C(=O)c2cccc3cc(N)cc(c23)C1=O` the value was 49.2 µM; for `O=C(Nc1ccc(Cl)c(Cl)c1)Nc1ccc([N+](=O)[O-])cn1`, greater than 71.5 µM; for `O=C(O)c1cc(NCc2ccc(F)cc2)ccc1N1CCOCC1`, greater than 71.5 µM.

For the compound `Cc1nnc(N/N=C/c2ccc(O)c([N+](=O)[O-])c2)[nH]c1=O`, the EC50 is greater than 71.5 µM. In the case of `N#C/C(=C\c1c[nH]c2ccccc12)C(=O)Nc1ncc(Cc2ccc(Cl)cc2Cl)s1` it was greater than 71.5 µM. For `CCN(CC)C(=S)SCC(=O)c1c(C)[nH]c2ccccc12` the value was greater than 71.5 µM. In the case of `CC1(C)CC(=O)C(C=Nc2cc(C(=O)c3ccccc3)ccc2N)=C(O)C1` it was greater than 71.5 µM.

For the origin of these results see PubChem BioAssay AID504697 (The Scripps Research Institute Molecular Screening Center, 2011).
